# Source: PMC5700166
# Positions count from the first letter of the chain named.
# Columns and labels:
# Assay in all cases: protein-binding microarray (PBM); PBM: ~300 nM protein, 6 mM HEPES pH 7.8, 80 mM KCl, 0.5 mM EDTA, 0.5 mM EGTA, 6% glycerol, 35 ng/ul poly-dIdC, 1% milk, 1 h, room temperature; Ap Aiptasia and Nv Nematostella (sea anemones) / Co Capsaspora / Aq Amphimedon (sponge) / Dm Drosophila / Hu human; RHD is the Rel homology domain; high values mean tight binding
# Conditions in all cases: dsDNA, one strand shown
# GST-Ap-NF-kB RHD = molecular target: T1, GST-Ap-NF-kB RHD (Exaiptasia pallida (Aiptasia), UniProt A0A913YAJ5 2-422)
# T1 sequence: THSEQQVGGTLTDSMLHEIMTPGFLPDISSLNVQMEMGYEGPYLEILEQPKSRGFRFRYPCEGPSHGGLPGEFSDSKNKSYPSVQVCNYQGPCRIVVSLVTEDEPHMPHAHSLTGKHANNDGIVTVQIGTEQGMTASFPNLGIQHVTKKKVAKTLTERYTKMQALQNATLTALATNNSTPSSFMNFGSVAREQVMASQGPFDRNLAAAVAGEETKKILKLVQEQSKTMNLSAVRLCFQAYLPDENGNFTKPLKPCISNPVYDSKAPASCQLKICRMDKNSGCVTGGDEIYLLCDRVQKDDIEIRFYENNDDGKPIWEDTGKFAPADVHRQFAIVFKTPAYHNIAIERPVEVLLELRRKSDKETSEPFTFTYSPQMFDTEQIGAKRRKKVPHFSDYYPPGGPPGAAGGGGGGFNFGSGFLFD
# [1] = molecular target: T2, GST-Nv-NF-kB (Cys allele) (Nematostella vectensis, UniProt E5G601 2-411)
# T2 sequence: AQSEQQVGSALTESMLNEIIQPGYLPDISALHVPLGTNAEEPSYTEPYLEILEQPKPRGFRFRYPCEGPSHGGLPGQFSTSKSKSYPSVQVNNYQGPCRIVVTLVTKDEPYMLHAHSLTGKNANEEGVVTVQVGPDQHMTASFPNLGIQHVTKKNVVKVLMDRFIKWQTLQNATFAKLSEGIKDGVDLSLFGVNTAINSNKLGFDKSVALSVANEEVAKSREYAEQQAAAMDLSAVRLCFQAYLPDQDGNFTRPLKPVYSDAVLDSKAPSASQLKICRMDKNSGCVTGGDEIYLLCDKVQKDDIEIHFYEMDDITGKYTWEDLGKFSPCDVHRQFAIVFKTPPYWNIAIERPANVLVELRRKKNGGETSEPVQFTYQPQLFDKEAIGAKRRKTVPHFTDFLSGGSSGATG
# [2] = molecular target: T3, GST-Nv-NF-kB (Ser allele) (Nematostella vectensis, UniProt A7UNT2 2-411)
# T3 sequence: T2 sequence with Q21R, C66S, S207N, E215Q, V217A, E225K, A268E, D399E
# GST-Co-NF-kB = molecular target: T4, GST-Co-NF-kB (Capsaspora owczarzaki, UniProt F1ARL5 200-546)
# T4 sequence: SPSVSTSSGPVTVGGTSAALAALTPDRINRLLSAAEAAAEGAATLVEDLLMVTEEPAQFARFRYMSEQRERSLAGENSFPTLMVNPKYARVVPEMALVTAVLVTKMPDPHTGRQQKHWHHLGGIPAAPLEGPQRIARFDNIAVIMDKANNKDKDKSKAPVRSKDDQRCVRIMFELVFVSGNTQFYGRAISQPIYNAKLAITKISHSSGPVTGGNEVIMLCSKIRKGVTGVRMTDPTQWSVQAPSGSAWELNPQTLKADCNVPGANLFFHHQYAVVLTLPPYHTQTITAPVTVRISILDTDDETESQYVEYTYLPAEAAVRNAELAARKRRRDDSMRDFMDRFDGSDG
# GST-Dm-Relish = molecular target: T5, GST-Dm-Relish (Drosophila melanogaster, UniProt Q94527 99-473)
# T5 sequence: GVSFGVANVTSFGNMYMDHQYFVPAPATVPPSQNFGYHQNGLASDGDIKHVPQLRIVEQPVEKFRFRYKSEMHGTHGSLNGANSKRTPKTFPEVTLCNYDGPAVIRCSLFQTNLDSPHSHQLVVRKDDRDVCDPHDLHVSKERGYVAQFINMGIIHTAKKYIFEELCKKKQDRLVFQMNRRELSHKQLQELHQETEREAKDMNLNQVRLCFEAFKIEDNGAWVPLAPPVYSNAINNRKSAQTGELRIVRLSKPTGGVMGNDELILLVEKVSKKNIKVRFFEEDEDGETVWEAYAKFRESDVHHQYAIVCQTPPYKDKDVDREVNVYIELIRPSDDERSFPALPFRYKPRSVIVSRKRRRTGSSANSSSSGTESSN
# GST-Aq-NF-kB = molecular target: T6, GST-Aq-NF-kB (Amphimedon queenslandica, UniProt A9Y5G7 2-389)
# T6 sequence: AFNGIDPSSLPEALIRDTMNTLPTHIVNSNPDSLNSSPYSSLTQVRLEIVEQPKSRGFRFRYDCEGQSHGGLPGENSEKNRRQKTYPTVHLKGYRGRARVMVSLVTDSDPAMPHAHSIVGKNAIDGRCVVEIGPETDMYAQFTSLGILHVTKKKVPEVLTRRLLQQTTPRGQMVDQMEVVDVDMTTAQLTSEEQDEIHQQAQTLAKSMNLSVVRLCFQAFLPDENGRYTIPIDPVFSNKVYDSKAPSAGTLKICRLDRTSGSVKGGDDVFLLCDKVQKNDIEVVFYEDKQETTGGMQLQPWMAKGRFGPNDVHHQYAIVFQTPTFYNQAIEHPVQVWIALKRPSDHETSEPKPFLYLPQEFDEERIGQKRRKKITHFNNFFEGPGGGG
# GST-Hu-p50 = GST-Hu-p50 (Homo sapiens, UniProt P19838 7-356)
# Chain of GST-Hu-p50 (P19838 7-356): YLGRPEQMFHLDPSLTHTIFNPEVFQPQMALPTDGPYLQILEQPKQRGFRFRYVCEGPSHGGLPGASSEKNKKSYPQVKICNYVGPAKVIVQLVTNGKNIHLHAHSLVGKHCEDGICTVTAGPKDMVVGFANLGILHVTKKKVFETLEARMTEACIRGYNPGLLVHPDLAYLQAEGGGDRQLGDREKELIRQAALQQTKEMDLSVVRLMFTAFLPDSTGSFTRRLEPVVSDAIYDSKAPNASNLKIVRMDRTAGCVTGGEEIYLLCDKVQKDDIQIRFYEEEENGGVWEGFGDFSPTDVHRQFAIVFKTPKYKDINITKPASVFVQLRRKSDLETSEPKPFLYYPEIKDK
Sequence,binding signal (GST-Ap-NF-kB RHD),binding signal [1],binding signal [2],binding signal (GST-Co-NF-kB),binding signal (GST-Dm-Relish),binding signal (GST-Aq-NF-kB),binding signal (GST-Hu-p50)
CCGATTAACATCACATCTCCCCCTGATGTTAATCGGGTCTTGATTCGCTTGACGCTGCTG,6.34 z-score,4.75 z-score,5.94 z-score,7.54 z-score,2.35 z-score,4.36 z-score,5.73 z-score
CCGATTAACATCAGGGGAATACATGATGTTAATCGGGTCTTGATTCGCTTGACGCTGCTG,6.98 z-score,8.02 z-score,7.97 z-score,6.18 z-score,6.02 z-score,5.87 z-score,5.42 z-score
CCGATTAACATCACGGATTCCCCTGATGTTAATCGGGTCTTGATTCGCTTGACGCTGCTG,8.74 z-score,9.07 z-score,9.24 z-score,6.61 z-score,8.89 z-score,6.68 z-score,6.26 z-score
CCGATTAACATCACAGAATCCCCTGATGTTAATCGGGTCTTGATTCGCTTGACGCTGCTG,8.13 z-score,8.87 z-score,11.1 z-score,3.42 z-score,7.58 z-score,6.21 z-score,6.89 z-score
CCGATTAACATCAAAAATCCCCCTGATGTTAATCGGGTCTTGATTCGCTTGACGCTGCTG,11.1 z-score,11.4 z-score,12.8 z-score,8.5 z-score,10.1 z-score,9.28 z-score,8.05 z-score
CCGATTAACATCAAGGAACTCCCTGATGTTAATCGGGTCTTGATTCGCTTGACGCTGCTG,3.98 z-score,3.82 z-score,2.62 z-score,1.49 z-score,5.06 z-score,5.06 z-score,3.54 z-score
CCGATTAACATCAGGGGATGAATTGATGTTAATCGGGTCTTGATTCGCTTGACGCTGCTG,3.07 z-score,4.37 z-score,5.12 z-score,4.99 z-score,2.75 z-score,3.44 z-score,3.88 z-score
CCGATTAACATCAGGGGAGGTTATGATGTTAATCGGGTCTTGATTCGCTTGACGCTGCTG,4.62 z-score,3.22 z-score,4.77 z-score,4.52 z-score,1.82 z-score,3.84 z-score,3.74 z-score
CCGATTAACATCAGAGTTTCCCCTGATGTTAATCGGGTCTTGATTCGCTTGACGCTGCTG,7.08 z-score,8.35 z-score,9.96 z-score,7.72 z-score,4.61 z-score,6.33 z-score,6.14 z-score
CCGATTAACATCAATTTCCCAGGTGATGTTAATCGGGTCTTGATTCGCTTGACGCTGCTG,2.16 z-score,2.4 z-score,3.53 z-score,3.41 z-score,1.61 z-score,2.15 z-score,3.21 z-score
CCGATTAACATCAGGAATCTCCCTGATGTTAATCGGGTCTTGATTCGCTTGACGCTGCTG,3.91 z-score,6.08 z-score,3.67 z-score,1.77 z-score,2.25 z-score,7.75 z-score,4.69 z-score
CCGATTAACATCAAAATGTCCCCTGATGTTAATCGGGTCTTGATTCGCTTGACGCTGCTG,6.81 z-score,6.47 z-score,7.12 z-score,5.57 z-score,6.24 z-score,5.89 z-score,5.58 z-score
CCGATTAACATCAGGGAAAGCCCTGATGTTAATCGGGTCTTGATTCGCTTGACGCTGCTG,6.37 z-score,8.76 z-score,4.62 z-score,1.84 z-score,7.96 z-score,8.88 z-score,4.93 z-score
CCGATTAACATCAAGGGAAATTCTGATGTTAATCGGGTCTTGATTCGCTTGACGCTGCTG,5.74 z-score,8.12 z-score,7.46 z-score,4.57 z-score,3.68 z-score,6.88 z-score,5.4 z-score
CCGATTAACATCAAAAATCCCCTTGATGTTAATCGGGTCTTGATTCGCTTGACGCTGCTG,10.4 z-score,12.3 z-score,13.5 z-score,4.34 z-score,10.1 z-score,8.57 z-score,8.54 z-score
CCGATTAACATCATCAGGGGAAATGATGTTAATCGGGTCTTGATTCGCTTGACGCTGCTG,5.62 z-score,7.05 z-score,8.79 z-score,5.8 z-score,2.39 z-score,4.58 z-score,5.42 z-score
CCGATTAACATCAGGGGAAATTATGATGTTAATCGGGTCTTGATTCGCTTGACGCTGCTG,8.88 z-score,10.5 z-score,12.1 z-score,9.24 z-score,6.62 z-score,7.99 z-score,6.95 z-score
CCGATTAACATCAAAAATCCCGGTGATGTTAATCGGGTCTTGATTCGCTTGACGCTGCTG,4.77 z-score,4.4 z-score,4.06 z-score,2.98 z-score,8.52 z-score,5.12 z-score,3.94 z-score
CCGATTAACATCAAGGGGGGTAATGATGTTAATCGGGTCTTGATTCGCTTGACGCTGCTG,4.04 z-score,4.87 z-score,4.3 z-score,5.42 z-score,3.36 z-score,4.75 z-score,3.62 z-score
CCGATTAACATCAGGGGAATTCATGATGTTAATCGGGTCTTGATTCGCTTGACGCTGCTG,9.45 z-score,10.8 z-score,10.8 z-score,6.94 z-score,7.6 z-score,7.5 z-score,6.83 z-score
CCGATTAACATCAACAAATCCCCTGATGTTAATCGGGTCTTGATTCGCTTGACGCTGCTG,7.43 z-score,7.95 z-score,10.9 z-score,4.14 z-score,6.61 z-score,5.53 z-score,7.22 z-score
CCGATTAACATCAGAAAGCCCCCTGATGTTAATCGGGTCTTGATTCGCTTGACGCTGCTG,6.56 z-score,7.59 z-score,5.42 z-score,2.16 z-score,7.39 z-score,6.98 z-score,6.29 z-score
CCGATTAACATCAGGGAAAAACATGATGTTAATCGGGTCTTGATTCGCTTGACGCTGCTG,3.76 z-score,5.03 z-score,7.18 z-score,5.51 z-score,6.52 z-score,5.27 z-score,4.03 z-score
CCGATTAACATCAGGGGACTTACTGATGTTAATCGGGTCTTGATTCGCTTGACGCTGCTG,5.97 z-score,5.56 z-score,5.43 z-score,2.17 z-score,8.32 z-score,5.66 z-score,5.68 z-score
CCGATTAACATCAGGGAAGCCCCTGATGTTAATCGGGTCTTGATTCGCTTGACGCTGCTG,9.42 z-score,10.8 z-score,7.12 z-score,1.97 z-score,10.3 z-score,9.75 z-score,6.02 z-score
